Source: PubChem
Compounds with a hit are over-represented: about 1.1% of the library has one in this group of screens.
TNAP act DEA: human TNAP enzyme activators, primary screen, biochemical, luminescent, intermediate phosphate acceptor level; purified TNAP, CDP-star luminescence, 100 mM DEA, 30 min; active compounds read high; scale: 0 levamisole-inhibited, 1 vehicle-only enzyme; 64,000 tested, under 10 active; AID 813, 2007; Alkaline phosphatase, tissue-nonspecific isozyme (Homo sapiens), P05186; activation factor at 20 µM;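 active = activation factor of at least 2 at 20 µM, relative to controls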
MT1-MMP txn act: MT1-MMP promoter reporter activation – cell-based, luciferase luminescence, primary screen; activation factor at 10 µM; AID 750, 2007; HT1080 MT1-MMP promoter luciferase reporter, overnight; active compounds read high; 86,000 tested, 0.16% active;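 active = activation factor of at least 2 for MT1-MMP transcription at 10 µM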
Ec RNAP inh: E. coli RNAP inhibitors, biochemical. DNA-directed RNA polymerase subunit beta (Escherichia coli (strain K12)), P0A8V2. E. coli RNA polymerase, fluorescence transcription assay. inhibition, %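 (tested at 10 µM)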. 62,000 tested, 0.2% active; in the data active = inhibition above about 20%;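 also: 0% = enzyme without compound and 100% = no enzyme blank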
Her2 expr inh: inhibitors of Her2 protein expression, primary screen, SKBR-3 cells, AlphaScreen, 66K library | HER2 level % of control, % at 10 µM | SKBR-3 HER2 protein level, 18-24 h; active compounds read low | Receptor tyrosine-protein kinase erbB-2 (Homo sapiens), P04626 | 65,000 tested, 0.69% active;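 active = HER2 level under 5% of the carrier-only control; inconclusive = no clear call, values can overlap the other calls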;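 also: 100% = DMSO carrier and 0% = 500 nM PU-H71 HSP90 inhibitor; lower value means stronger loss of Her2 protein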
Hsp90 inh: tumor Hsp90 inhibitors, primary screen, cell lysate, fluorescence polarization, NCI-N417 lysate; Heat shock protein HSP 90-alpha (Homo sapiens), P07900; Cy3B-geldanamycin FP displacement; inhibition, % at 30 µM; 64,000 tested, 0.35% active; AID 429, 2006;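 active = inhibition above 50%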;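 also: 0% = tracer plus lysate wells and 100% = tracer alone without lysate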
HePTP inh: inhibitors of human HePTP phosphatase, primary screen, biochemical, absorbance, leukemia target; Tyrosine-protein phosphatase non-receptor type 7 (Homo sapiens), P35236; recombinant HePTP phosphatase activity, OD absorbance; inhibition, % at 20 µM; 110,000 tested, 0.64% active; AID 521, 2006; in the data active = inhibition above about 50%; inconclusive = no clear call, values can overlap the other calls;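 also: plate controls were vehicle for no effect and reference inhibitor for full effect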
An asterisk follows results filed as active; ? = inconclusive; / = no result given; ! = not active in a repeat.

SMILES	TNAP act DEA	MT1-MMP txn act	Ec RNAP inh	Her2 expr inh	Hsp90 inh	HePTP inh
CCN1C(=O)/C(=C/c2cccn2C)C(=O)NC1=S	/	/	/	/	/	100*
O=C(c1ccc([N+](=O)[O-])cc1)C12CN3CN(CN(C3)C1)C2	/	/	/	/	/	-2
CCOc1ccc(-n2c(-c3cccs3)nc3ccccc3c2=O)cc1	/	/	/	/	/	-14
C[C@H]1C2Cc3ccc(O)cc3C1(C)CCN2CC1CC1 (some centres undefined)	/	/	/	/	1	/
CCN1C(=O)/C(=C/c2ccoc2)C(=O)NC1=S	/	/	/	/	/	102*
N[C@@H](CCl)C(=O)O	/	/	/	/	2	/
C[C@H]1CCCC(=O)CCC/C=C/c2cc(O)cc(O)c2C(=O)O1	0.8	0.8	8	/	87*	8
O=C1NC(=O)N(c2ccc(Cl)cc2)C(=O)/C1=C/c1ccc(Br)o1	/	/	/	/	/	100*
NC(Cc1cc(O)c(O)cc1O)C(=O)O (centres undefined)	/	/	/	/	94*	/
COc1ccc(/C=C/c2nc3ccccc3c(=O)n2-c2ccc(O)cc2)cc1	/	/	/	/	/	-4
C=CCN1C(=O)/C(=C\C=C\c2ccco2)C(=O)NC1=S	/	/	/	/	/	102*
O=C1NC(=O)C(=Cc2cc(Cl)c(O)c(Cl)c2)C(=O)N1	/	/	/	/	/	-13
CCCCn1c(NC(=O)c2ccco2)c(C(=O)OCC)c2nc3ccccc3nc21	0.9	1.2	-6	80	72*	9
CC(C)[C@@]1(NC(=O)[C@@H]2C=C3c4cccc5[nH]cc(c45)C[C@H]3N(C)C2)O[C@@]2(O)[C@@H]3CCCN3C(=O)[C@H](Cc3ccccc3)N2C1=O	1	1	-1	90	-9	13
CN(C)c1ccc(/C=C\c2nc3ccccc3c(=O)n2-c2ccc(O)cc2)cc1	/	/	/	/	/	6
COc1ccc(N2C(=O)/C(=C/c3ccc(I)o3)C(=O)NC2=S)cc1	/	/	/	/	/	101*
C=C(CC1(CNP(=O)(c2ccccc2)c2ccccc2)CC1)c1ccccc1	/	2*	/	/	/	/
CCCCCCn1c(N)c(C(=O)NCCN2CCOCC2)c2nc3ccccc3nc21	1	1	-8	-5.8*	-6	3
Cc1c(C)[n+](=O)c2cc(N3CCN(C)CC3)c(Cl)cc2n1[O-]	/	/	/	/	/	-7
CCn1nc(-c2cccs2)nc2c(=O)n(C)c(=O)nc1-2	0.9	/	9	-0.1*	98*	?
COc1cc2c(cc1OC)-c1c(OC)c(OC)cc3c1C(C2)N(C)CC3 (centres undefined)	1	1.2	-2	87	91*	-1
CN1CCN(c2ccccc2[N+](=O)[O-])CC1	/	/	/	/	/	6
O=C1NC(=S)N(c2ccccc2F)C(=O)C1=Cc1ccco1	/	/	/	/	/	103*
CN(N=O)c1ccc(O)c(O)c1	/	/	/	/	93*	/
COc1ccc(N2C(=O)/C(=C/c3ccc(-c4cc(C(=O)O)ccc4Cl)o3)C(=O)NC2=S)cc1	/	/	/	/	/	34
SMILES	TNAP act DEA	MT1-MMP txn act	Ec RNAP inh	Her2 expr inh	Hsp90 inh	HePTP inh
O=C1NC(=S)N(c2ccc(F)cc2)C(=O)/C1=C/c1ccc(Br)o1	/	/	/	/	/	104*
O=C(Nc1ccc(Cl)cc1C(=O)c1ccccc1)c1ccc(S(=O)(=O)N2CCOCC2)cc1	/	/	/	/	/	5
CN1CCN(c2ccc(C(N)=O)cc2N)CC1	0.9	1	11	-20*	-2	-17
O=C1NC(=S)N(c2ccccc2)C(=O)/C1=C/c1ccco1	/	/	/	/	/	102*
O=P(N[C@@H](c1ccccc1)[C@@H]1C[C@H]1CO)(c1ccccc1)c1ccccc1	/	1.4	/	/	/	/
COc1ccc(CCNCc2ccccc2[N+](=O)[O-])cc1OC	/	/	/	/	/	-3
CC(C)[C@@]1(NC(=O)[C@@H]2C[C@@H]3c4cccc5[nH]cc(c45)C[C@H]3N(C)C2)O[C@@]2(O)[C@@H]3CCCN3C(=O)[C@H](Cc3ccccc3)N2C1=O	0.9	1.2	9	104	87*!	14
COc1ccc(-c2ccc(C=C3C(=O)NC(=O)NC3=O)o2)c([N+](=O)[O-])c1	/	/	/	/	/	11
CN1C(=O)NC(=O)/C(=C/c2ccc(-c3ccccc3[N+](=O)[O-])o2)C1=O	/	/	/	/	/	2
O=[N+]([O-])N=S(c1ccccc1)c1ccccc1	/	/	/	/	/	-8
Cc1ccc(N2C(=O)NC(=O)/C(=C\c3ccc(-c4ccc(Cl)c(C(=O)O)c4)o3)C2=O)cc1	/	/	/	/	/	5
O=C(ON1CC1(C(F)(F)F)C(F)(F)F)c1ccccc1 (centres undefined)	/	/	/	/	/	-2
Cc1ccccc1-n1c(O)c(C=C2C=CC=N2)c(=O)[nH]c1=S	/	/	/	/	/	103*
CCCCCn1c(N)c(C(=O)NCCN2CCOCC2)c2nc3ccccc3nc21	1.1	1.2	-5	37	-7	10
COC1CCCCC1NCCc1ccc(Cl)cc1Cl (centres undefined)	/	/	/	/	/	-4
CCn1c(O)c(C(=O)CC2NCCc3ccccc32)c(=O)n(CC)c1=S (centres undefined)	0.9	1.2	0	-17*	-8	-5
CN1CC[C@@]2(C)c3cc(O)ccc3N(C)C12 (some centres undefined)	/	/	/	/	91*	/
O=c1c2ccccc2nc(/C=C/c2ccc([N+](=O)[O-])cc2)n1-c1ccccc1O	/	/	/	/	/	-3
C=CCN1C(=O)/C(=C\c2cccn2-c2ccc([N+](=O)[O-])cc2)C(=O)NC1=S	/	/	/	/	/	102*
